Data on 25 compounds can be found in PubChem BioAssay (NCATS).

Results filed as inconclusive are left out. Active and inactive are the calls of the source. Unless noted, the call rests on the fitted dose curve; in most records, active means well fitted curve in the direction sought with a large enough effect; inconclusive means small, poorly fitted or top-dose-only effect, or another doubt; inactive means no such curve, though single readings can be large; an effect the other way counts as inactive or inconclusive.

Assay [1] deals with Aldehyde dehydrogenase, mitochondrial (Homo sapiens) (UniProt P05091). The assay can be described thus: qHTS for Inhibitors of the Aldehyde Dehydrogenase Family (ALDH2) Confirmatory screens (AID 2061303; active means well fitted inhibition curve with a large enough effect; title and protocol of this record describe different tests; further: nearly all actives have a fitted effect of over 45% in size; further: potency means the concentration at half of the fitted maximal effect).
A short description of assay [2]: qHTS for Inhibitors of the Aldehyde Dehydrogenase Family (ALDH1A2, ALDH1A3, ALDH2, ALDH3A1) (AID 2061307). Further: nearly all actives have a fitted effect of over 50% in size. On Potency: test system not described further here; potency means the concentration at half of the fitted maximal effect. Background: In qHTS, concentration-response curves come from the screen itself.
The target in assay [3] is Aldehyde dehydrogenase, mitochondrial (Homo sapiens) (UniProt P05091). The assay can be described thus: qHTS for Inhibitors of the Aldehyde Dehydrogenase Family (ALDH2) Primary screen (AID 2061308). Further: nearly all actives have a fitted effect of over 55% in size. Further: potency means the concentration at half of the fitted maximal effect.
In assay [4] the target is Retinaldehyde dehydrogenase 3 (Homo sapiens) (UniProt P47895). The experiment in a line: qHTS for Inhibitors of the Aldehyde Dehydrogenase Family (ALDH1A3) Confirmatory screens (AID 2061311). Further: nearly all actives have a fitted effect of over 60% in size. Further: potency means the concentration at half of the fitted maximal effect.
Assay [5] has as its target Retinal dehydrogenase 2 (Homo sapiens) (UniProt O94788). The experiment in a line: qHTS for Inhibitors of the Aldehyde Dehydrogenase Family (ALDH1A2) Confirmation screens (AID 2061314). Further: nearly all actives have a fitted effect of over 65% in size. Further: potency means the concentration at half of the fitted maximal effect.
The target of assay [6] is Retinaldehyde dehydrogenase 3 (Homo sapiens) (UniProt P47895). The experiment in a line: qHTS for Inhibitors of the Aldehyde Dehydrogenase Family (ALDH1A3) Primary screen (AID 2061315).

Turning to `Cc1cc(C(F)(F)F)nc(CNc2cc(C)nc3c(C)c(C)nn23)n1`, in assay [1], the Potency result was “inactive”.

In the case of `Cc1ccc(CNc2ccc(N3CCNCC3=O)cc2)cc1`, the Potency result in assay [1], in assay [2], in assay [3] and in assay [6] was “inactive” each time. Also, the Potency is 14.2 µM (active) in assay [4] and 10.1 µM (active) in assay [5].

Regarding `Cc1cc(C)n2ncc(C(=O)Nc3ccc4c(c3)OCO4)c2n1`, the Potency entry in assay [1], in assay [2], in assay [3], in assay [4], in assay [5] and in assay [6] was “inactive” each time.

`CC(=O)Nc1sc2c(c1-c1cc3ccccc3[nH]1)CCNC2`: the Potency result in assay [1], in assay [2], in assay [3], in assay [4] and in assay [6] was “inactive” in each case. In addition, the Potency in assay [5] was 28.3 µM (active).

Take `Nc1ccc(S(=O)(=O)N2CCN(S(=O)(=O)c3c(F)cccc3F)CC2)cc1`: the Potency result in assay [1], in assay [2], in assay [3], in assay [4], in assay [5] and in assay [6] was “inactive” each time.

Take `NC(=O)C1CCN(c2nc(-c3ccc([N+](=O)[O-])cc3)cs2)CC1`: the Potency in assay [1] was 25.1 µM (active); in assay [2], 11.3 µM (active); in assay [4], 22.5 µM (active); in assay [5], 3.18 µM (active). The Potency entry in assay [3] and in assay [6] was “inactive” each time.

As to `COc1cc(CNc2ncnc3ccc(-c4c(C)noc4C)cc23)cc(OC)c1OC`, the Potency result in assay [1], in assay [2], in assay [3], in assay [4], in assay [5] and in assay [6] was “inactive” throughout.

Regarding `O=C(O)c1ccc2c(c1)C(=O)N([C@]1(C(=O)O)C[C@H]1c1ccccc1)C2=O`, the Potency result in assay [1], in assay [2], in assay [3], in assay [4], in assay [5] and in assay [6] was “inactive” in each case.

Turning to `COc1ccc(C=O)cc1COc1ccc(NC(C)=O)cc1`, the Potency in assay [1] was 3.16 µM (active); in assay [2], 0.318 µM (active); in assay [4], 15.8 µM (active); in assay [5] it was 3.18 µM (active). The Potency result in assay [3] and in assay [6] was “inactive” each time.

Regarding `COc1ccc(-c2nc3ccccc3s2)cc1`, the Potency entry in assay [1], in assay [3] and in assay [5] was “inactive” each time. Besides, the Potency in assay [2] is 1.7 µM (active); in assay [4], 1.42 µM (active).

As for `COc1ccc(C2Nc3ccccc3C(=O)N2Cc2ccc(Cl)cc2)cc1COc1ccc(NC(C)=O)cc1` (configuration not stated), the Potency in assay [1] is 3.98 µM (active); in assay [2], 2.25 µM (active); in assay [4] it was 3.55 µM (active); in assay [5], 12.7 µM (active). Further, the Potency entry in assay [3] and in assay [6] was “inactive” in each case.

With `FC(F)(F)c1ccccc1-c1nc(NCc2ccc(-c3cccnc3)cc2)c2ccccc2n1`, the Potency entry in assay [1], in assay [2], in assay [3], in assay [5] and in assay [6] was “inactive” in each case. Also, the Potency in assay [4] was 10.1 µM (active).

In the case of `O=[S+]([O-])(NCc1nccs1)c1ccc(Nc2nc(-c3ccccc3)cs2)cc1`, the Potency result in assay [1], in assay [2], in assay [3], in assay [4], in assay [5] and in assay [6] was “inactive” each time.

As for `Cc1nc2ccc(Nc3nc(Nc4c(C)cc(C=CC#N)cc4C)nc4nc[nH]c34)cc2s1`, the Potency entry in assay [1], in assay [3], in assay [4], in assay [5] and in assay [6] was “inactive” in each case. Also, the Potency in assay [2] was 10.1 µM (active).

`Cc1ccc(OCCn2c(CCNC(=O)c3ccccc3C(F)(F)F)nc3ccccc32)cc1`: the Potency entry in assay [1], in assay [2], in assay [3], in assay [4], in assay [5] and in assay [6] was “inactive” each time.

`Cn1nnnc1Sc1ncnc2scc(Br)c12`: the Potency result in assay [1], in assay [2], in assay [3], in assay [4], in assay [5] and in assay [6] was “inactive” in each case.

In the case of `C=C(C(=O)OC)C1CCC2(C)C(O[C@@H]3O[C@H](CO)[C@@H](O)[C@H](O)[C@H]3O)CC(=O)C(C)C2C1O` (some centres not stated), the Potency result in assay [1], in assay [2], in assay [3] and in assay [5] was “inactive” in each case. In addition, the Potency in assay [4] is 11 µM (active).

As for `CC(=O)Nc1sc2c(c1-c1cnn(C(C)=O)c1)CCNC2`, the Potency entry in assay [1], in assay [2], in assay [3], in assay [4], in assay [5] and in assay [6] was “inactive” throughout.

`O=C(Nc1ccc(F)c(C(F)(F)F)c1)Nc1nnc(C2CCCCC2)s1`: the Potency result in assay [1], in assay [2], in assay [4], in assay [5] and in assay [6] was “inactive” in each case. In addition, the Potency in assay [3] was 8.91 µM (active).

As for `NC1CCN(c2cnc3c(O)ccc(C(=O)O)c3c2)CC1`, the Potency entry in assay [1], in assay [2], in assay [3] and in assay [6] was “inactive” throughout. The Potency in assay [4] was 20.1 µM (active); in assay [5] it was 14.2 µM (active).

On to `COc1cccc(OC2=NS(=O)(=O)c3ccccc32)c1`, for which the Potency entry in assay [1], in assay [2], in assay [3], in assay [4], in assay [5] and in assay [6] was “inactive” each time.

In the case of `O=C1c2ccccc2NC(c2ccc(-c3ccc(Br)cc3)o2)N1O` (configuration not stated), the Potency was 0.891 µM (active) in assay [1]; 11.3 µM (active) in assay [2]; 1 µM (active) in assay [3]; 12.7 µM (active) in assay [4]; 12.7 µM (active) in assay [5]. Besides, the Potency entry in assay [6] is “inactive”.

Consider `O=C(NC1CCCc2c1cnn2-c1ccc(F)cc1F)c1ccncc1` (configuration not stated), for which the Potency entry in assay [1], in assay [2], in assay [3], in assay [4], in assay [5] and in assay [6] was “inactive” each time.

In the case of `O=C1NS(=O)(=O)c2cc3c(cc21)C(=O)NS3(=O)=O`, the Potency result in assay [1], in assay [2], in assay [3], in assay [4], in assay [5] and in assay [6] was “inactive” in each case.

With `CC(C)c1ccccc1-c1ncc(F)c(NCc2ccc(-c3cccnc3)cc2)n1`, the results for the Potency in assay [1], in assay [2] and in assay [4] were 5.01 µM (active), 14.1 µM (active) and 8.96 µM (active), respectively. Also, the Potency entry in assay [3] and in assay [5] was “inactive” throughout.
